The values that follow come from publication PMC5540273 (PLoS ONE, 2017).

One assay concerns FLT3-autoinhibited. The conditions noted are these: concentration: 1 μM, replicates: in singlicate; n = 1.
For the next assay, the system named is FLT3. The note with it: concentration: 1 μM, replicates: in singlicate, n = 1.
The next assay has as its system FLT4. The note with it: concentration: 1 μM, replicates: in singlicate, n = 1.
The test system of another assay is FRK. The note with it: concentration: 1 μM, replicates: in singlicate, n = 1.
The subject of the next assay is FYN. The note with it: concentration: 1 μM, replicates: in singlicate, n = 1.
The next assay deals with GAK. The note with it: concentration: 1 μM, replicates: in singlicate, n = 1.
The next assay relates to T1, GCN2(Kin.Dom.2,S808G).
T1 construct: gene EIF2AK4
The conditions noted are these: concentration: 1 μM, replicates: in singlicate, n = 1.

The test system of another assay is GRK1. The note with it: concentration: 1 μM, replicates: in singlicate; n = 1.
The subject of another assay is T2, GRK2.
T2 construct: gene ADRBK1
The conditions noted are these: concentration: 1 μM, replicates: in singlicate, n = 1.

A further assay relates to T3, GRK3.
T3 construct: gene ADRBK2
The conditions noted are these: concentration: 1 μM, replicates: in singlicate, n = 1.

The structures appear in SMILES notation. Where “and” joins values, the source holds several entries; their conditions need not be identical. Identical values can stand only once. Like-named read-outs stand apart in the source and are kept apart here.
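Note: KINOMEscan kinase panel screen.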

On to `NCC(NC(=O)c1cc(-c2cn[nH]c2)c(-c2ccnc3[nH]ccc23)s1)c1ccccc1.O=C(O)C(F)(F)F.O=C(O)C(F)(F)F` (stereo not shown) [GSK1325775], for which the “%Inh” value with FLT3-autoinhibited was 21%; with FLT3, 69%; in the assay with FLT4, 14%; in the assay with FRK, 0%; in the assay with FYN, 25%; in the assay with GAK, 91.9%. Moreover, the “%Inh” value is 99.1% in the assay on GCN2(Kin.Dom.2,S808G), 35% in the assay with GRK1, 70% with GRK2 and 76% in the assay on GRK3.
For the molecule `COc1ccc(CNC(=O)NC2CCN(c3ccnc(Nc4ccc(OC)cc4)n3)C2)cc1` (stereo not shown) [GSK1379727], the “%Inh” value in the assay on FLT3-autoinhibited was found to be 0%; in the assay with FLT3, 7%; in the assay with FLT4, 0%; in the assay on FRK, 0%; with FYN, 38%; with GAK, 0%. Further, the “%Inh” value with GCN2(Kin.Dom.2,S808G) is reported as 11%; in the assay on GRK1, 0%; with GRK2, 0%; with GRK3, 48%.
For the molecule `O=C1NC(=O)C(N2CCc3ccccc32)=C1c1cccc(Cl)c1` [SB-408010], the “%Inh” value with FLT3-autoinhibited amounted to 21%; in the assay with FLT3, 0%; with FLT4, 2%; in the assay on FRK it was 0%; with FYN, 0%; in the assay with GAK it was 10%. For the same molecule, the “%Inh” value stood at 17% with GCN2(Kin.Dom.2,S808G), 53% in the assay with GRK1, 0% in the assay with GRK2 and 0% with GRK3.
As to `Nc1nc(-c2ccc3c(N)n[nH]c3c2)cc(N2CCCC2)n1` [GSK2227430], the “%Inh” value in the assay on FLT3-autoinhibited, in the assay with FLT3, in the assay with FLT4, in the assay on FRK, with FYN and with GAK was 0% each time. For the same molecule, the “%Inh” value in the assay on GCN2(Kin.Dom.2,S808G), in the assay on GRK1, in the assay on GRK2 and in the assay with GRK3 was 0% each time.
As for `Cc1nnc(-c2ccc3occ(-c4ccc(C(C)O)cc4)c3c2)o1` (stereo not shown), the “%Inh” value in the assay on FLT3-autoinhibited was 4%; in the assay on FLT3 it was 0%; in the assay with FLT4 it was 6%; with FRK, 10%; with FYN, 15%; in the assay on GAK it was 0%. Moreover, the “%Inh” value in the assay with GCN2(Kin.Dom.2,S808G) is on record as 23%; with GRK1, 0%; in the assay on GRK2, 0%; in the assay on GRK3, 12%.
For `CC(=O)Nc1ccc(COc2ccc(Nc3ccnc4cc(-c5ccccn5)ccc34)cc2)cc1.Cl` [GW440148], the “%Inh” value with FLT3-autoinhibited is 38%; in the assay with FLT3 it was 98%; with FLT4, 99.9%; with FRK, 0%; in the assay on FYN it was 47%; in the assay with GAK, 8%. Moreover, the “%Inh” value in the assay with GCN2(Kin.Dom.2,S808G) worked out at 0%; with GRK1, 0%; in the assay with GRK2 it was 0%; in the assay on GRK3 it was 17%.
As to `O=C1Cc2cc(Nc3nc(NCc4cccc(S(=O)(=O)C(F)(F)F)c4)ncc3C(F)(F)F)ccc2N1`, the “%Inh” value with FLT3-autoinhibited turned out to be 0%; in the assay on FLT3, 0%; in the assay on FLT4, 0%; in the assay on FRK it was 0%; in the assay with FYN, 0%; in the assay on GAK, 8%. Further, the “%Inh” value in the assay on GCN2(Kin.Dom.2,S808G) is recorded as 28%; in the assay on GRK1, 0%; in the assay on GRK2, 30%; in the assay with GRK3, 22%.
Turning to `O=C(NCCNc1ccnc(Nc2ccc(F)cc2)n1)Nc1ccccc1F` [GSK1379880], the “%Inh” value with FLT3-autoinhibited is recorded as 0%; in the assay with FLT3, 0%; with FLT4, 0%; in the assay with FRK it was 0%; with FYN, 28%; with GAK it was 0%. In addition, the “%Inh” value stood at 3% in the assay with GCN2(Kin.Dom.2,S808G), 0% with GRK1, 0% in the assay with GRK2 and 23% in the assay with GRK3.
For the molecule `COc1ccc(Nc2nccc(N3CCC(NC(=O)Nc4cccc(C(C)=O)c4)C3)n2)cc1` (stereo not shown) [GSK1379731], the “%Inh” value is given as 0% with FLT3-autoinhibited; 34% with FLT3; 4% in the assay on FLT4; 0% in the assay with FRK; 1% in the assay on FYN; 0% with GAK. The “%Inh” value in the assay on GCN2(Kin.Dom.2,S808G) was determined as 0%; in the assay on GRK1 it was 0%; in the assay on GRK2, 0%; in the assay on GRK3, 4%.
Regarding `[2H]C([2H])(c1cccc(C(F)(F)F)c1C)n1ccn2c(=O)nc(N3CCOCC3)cc12` [GSK2336394], the “%Inh” value in the assay with FLT3-autoinhibited came out at 0%; with FLT3, 12%; in the assay with FLT4, 3%; in the assay with FRK it was 6%; in the assay on FYN it was 44%; in the assay on GAK, 0%. Besides, the “%Inh” value is 0% in the assay with GCN2(Kin.Dom.2,S808G), 0% with GRK1, 0% with GRK2 and 20% with GRK3.
Regarding `CSc1ccc(-c2cc3ncnc(SCC(=O)O)c3s2)cc1`, the “%Inh” value in the assay with FLT3-autoinhibited was determined as 0%; in the assay on FLT3 it was 0%; with FLT4 it was 0%; with FRK it was 16%; with FYN it was 4%; in the assay with GAK, 0%. Moreover, the “%Inh” value in the assay on GCN2(Kin.Dom.2,S808G) is recorded as 0%; in the assay with GRK1 it was 0%; in the assay with GRK2 it was 0%; in the assay on GRK3 it was 13%.
Regarding `CC(C)(CN)c1nc(-c2ccc(Cl)c(O)c2)c(-c2ccncc2)[nH]1.O=C(O)C(F)(F)F` [SB-477794], the “%Inh” value in the assay with FLT3-autoinhibited was 0%; in the assay on FLT3 (1 µM), 0% and 29%; with FLT4 (1 µM), 78% and 74%; in the assay on FRK (1 µM), 99.5% and 99.1%; in the assay with FYN (1 µM) it was 97.3% and 96.8%; with GAK (1 µM), 71% and 56%. Also, the “%Inh” value with GCN2(Kin.Dom.2,S808G) (1 µM) was 14% and 0%; in the assay with GRK1 it was 0%; in the assay on GRK2 (1 µM), 0% and 26%; in the assay with GRK3 (1 µM), 65% and 0%.
As for `Fc1ccc(-c2ncn(CCCN3CCOCC3)c2-c2cccnc2)cc1` [SB-211743], the “%Inh” value was determined as 0% with FLT3-autoinhibited; 9% in the assay on FLT3; 0% with FLT4; 0% with FRK; 0% in the assay on FYN; 2% with GAK. The “%Inh” value worked out at 8% in the assay with GCN2(Kin.Dom.2,S808G), 16% in the assay on GRK1, 0% in the assay with GRK2 and 7% with GRK3.
With `COc1ccc(COc2cc(-n3cnc4ccccc43)sc2C(N)=O)cc1` [GSK1024304], the “%Inh” value in the assay with FLT3-autoinhibited is on record as 0%; in the assay with FLT3, 4%; in the assay on FLT4, 1%; with FRK, 0%; in the assay on FYN it was 16%; with GAK, 17%. The “%Inh” value in the assay on GCN2(Kin.Dom.2,S808G) is on record as 0%; with GRK1, 0%; with GRK2, 0%; in the assay with GRK3, 10%.
`COc1cc2c(cc1OC[C@@H](O)CO)ncc1c3ccc(C#N)cc3[nH]c21`: the “%Inh” value worked out at 90% with FLT3-autoinhibited; 97.5% in the assay on FLT3; 7% with FLT4; 0% in the assay on FRK; 0% in the assay on FYN; 98.9% in the assay on GAK. Further, the “%Inh” value in the assay with GCN2(Kin.Dom.2,S808G) was determined as 82%; in the assay with GRK1, 16%; in the assay on GRK2, 13%; in the assay on GRK3, 0%.
For `O=C(c1ccc(-c2cc(-c3c[nH]nc3-c3ccccn3)ccn2)cc1)N1CCOCC1` [GW812171], the “%Inh” value with FLT3-autoinhibited came to 0%; with FLT3 it was 1%; in the assay with FLT4, 0%; in the assay with FRK, 0%; in the assay with FYN, 0%; in the assay on GAK, 34%. Also, the “%Inh” value in the assay with GCN2(Kin.Dom.2,S808G) stood at 0%; in the assay on GRK1, 26%; with GRK2, 0%; in the assay with GRK3, 20%.
